The list is not random: actives were taken first. Their share in the collection is about 19%.
Shiga inhibitor = A qHTS for Small Molecule Inhibitors of Shiga Toxin; Vero cells, Shiga toxin protein synthesis inhibition reporter; inhibition, % at 38.7 µM; 9.2% of 290,000 active; AID 2315, 2010; in the data active = inhibition mostly above about 28%, no sharp cut-off; inactive = mostly below about 43%; note: 0% is about no effect
Cycloheximide cs = Cycloheximide Counterscreen for Small Molecule Inhibitors of Shiga Toxin; cell reporter, cycloheximide protein synthesis inhibition counterscreen; max response, %; 12% of 300,000 active; AID 2314, 2010; in the data active = max response mostly above about 13%, no sharp cut-off; inactive = mostly below about 14%; note: read at 38.3 µM for the half of the compounds with a filed dose; 0% is about no effect
Pf growth 48h = Primary qHTS for delayed death inhibitors of the malarial parasite plastid, 48 hour incubation; 5.9% of 310,000 active; AID 504832, 2011; Potency, µM (top dose mostly 28.7 µM), inactives show at the highest dose activity change, negative = inhibition, hits mostly inhibitors; P. falciparum luciferase growth in erythrocytes, 48 h; note: potency is the fitted concentration of half-maximal effect; % is set by controls: 0 for no effect and ±100 for the full control effect
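Luciferase-expressing parasites in RBCs, 2% Hct / 0.1% parasitemia final; RPMI 1640 + 0.5% Albumax; 37 C, 5% CO2, one generation; luminescence read-out, lower signal = inhibition.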
SARS PLpro yeast = qHTS of Yeast-based Assay for SARS-CoV PLP; S. cerevisiae expressing SARS-CoV PLpro, growth rescue; Potency, µM (highest dose often 32.9 µM), for inactives: top-dose activity, positive = growth rescue, usual class: activators; 0.19% of 330,000 active; calls by dose curve; note: potency is the fitted concentration of half-maximal effect; 0% is about no effect; nearly all actives have a fitted effect of over 55% in size
Pf growth 96h = Primary qHTS for delayed death inhibitors of the malarial parasite plastid, 96 hour incubation | 6.9% of 320,000 active | P. falciparum luciferase reporter growth, 96 h | Potency, µM (highest dose often 28.7 µM), for the others: at the highest dose activity change, negative = inhibition, actives largely listed as inhibitors | AID 504834, 2011; note: potency is the fitted concentration of half-maximal effect; % is set by controls: 0 for no effect and ±100 for the full control effect
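Plates of compound plus infected erythrocytes (2% hematocrit, 0.05% parasitemia final) incubate 96 hours, 37 C, 5% CO2. Detection reagent added; reduced luminescence from the parasites' luciferase reporter flags inhibition.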
AMA1 RON2 block = qHTS for Inhibitors of AMA1-RON; Towards Development of Antimalarial Drug Lead: Primary Screen. Plasmodium falciparum AMA1 (3D7) - RON2 peptide interaction. AlphaScreen AMA1-biotinylated RON2 peptide binding. Potency, µM (doses to about 58.2 µM), for inactives: top-dose activity change, negative = inhibition, most hits filed as inhibitors. 0.2% of 360,000 active;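 note: potency is the fitted concentration of half-maximal effect; 0% = vehicle wells and -100% = peptide control; nearly all actives have a fitted effect of over 45% in size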
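AMA1 (3D7) with his tag at 25 nM final met compounds first, then biotinylated RON2 peptide at 25 nM; detection used donor plus acceptor beads, 10 µg/mL apiece, read by AlphaScreen after 30 min at room temperature.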
The depositor's hits bear a star; ? = inconclusive; . = no result given; [ ] = another dose, or the depositor's remark. Unless noted, calls come from the whole dose curve; as a rule, active = well fitted curve in the direction sought with a large enough effect; inconclusive = small, poorly fitted or top-dose-only effect, or another doubt; inactive = no such curve, though single readings can be large; an effect the other way counts as inactive or inconclusive.

SMILES	Shiga inhibitor	Cycloheximide cs	Pf growth 48h	SARS PLpro yeast	Pf growth 96h	AMA1 RON2 block
COc1cc(/C=C2/C(=N)N3N=C(CC(=O)N4CCOCC4)SC3=NC2=O)ccc1OCc1ccc(F)cc1	106*	40*	3%	1%	?	90%
Cc1ccc(O)c(NC(=O)c2cc([N+](=O)[O-])ccc2Cl)c1	26	13	9.3µM*	-1%	30%	-3%
O=C1CNC(=S)N1C(CO)c1ccccc1 (centres undefined)	-3	-6	-1%	0%	11%	1%
CCOC(=O)C1(C)CCCN(C(=O)c2ccc(OC)c(OC)c2)C1 (centres undefined)	.	.	.	.	.	5%
CCOC(=O)/C(C#N)=C/c1c(N2CCN(c3ccc(OC)cc3)CC2)nc2c(C)cccn2c1=O	2	2	9.3µM*	-2%	12µM*	?
O=C(CSc1ccc(F)cc1)NC(=O)c1ccccc1	.	.	.	.	.	-1%
O=C(NCCCn1ccnc1)c1ccccc1Cl	-6	-5	-5%	12%	35%	-1%
O=C1Nc2ccccc2-n2nnnc2C1N1CCN(c2ccc(F)cc2)CC1 (centres undefined)	.	.	.	.	.	-12%
CCOc1ccccc1NC(=O)C(c1ccccc1)N1CCN(C(=O)c2ccco2)CC1 (centres undefined)	.	.	9.3µM*	5%	?	-9%
CCOc1ccc(/C=N/NC(=S)NC2CC3CC2C2C=CCC32)cc1 (centres undefined)	10	4	4.1µM*	-2%	0.66µM*	45%
Cn1c(SCCN2CCOCC2)nc2sc3c(c2c1=O)CCCC3	11	7	-8%	6%	-4%	-4%
COc1ccccc1-c1cnc(C(O)c2cccc(C)c2C)[nH]1 (centres undefined)	.	.	.	.	.	1%
CCOc1ccc(CCNC(=O)C2CCC(=O)N2CCc2ccccc2)cc1OCC (centres undefined)	-24	-5	.	4%	13µM*	-1%
Cc1ccc(NC(=O)c2ccc(F)cc2)cc1S(=O)(=O)N1CCCCCC1	4	-2	-16%	1%	?	-4%
Cc1ccc(NC(=O)COC(=O)/C=C/c2c(C)nn(-c3ccc(F)cc3)c2Cl)cc1F	5	4	9%	11%	14%	8%
COc1ccc2nc(SCC(=O)N3CCNC3=O)[nH]c2c1	79*	48*	111%	4%	-21%	-4%
COc1ccc(NC(=O)CCCn2c(=O)c3sccc3n(Cc3ccccc3C)c2=O)cc1	-23	-2	?	-1%	-22%	-12%
O=C(Nc1cccc(Cl)c1)C1C2C=CC3(O2)C1C(=O)N(CCN1CCCCC1)C3C(=O)NC1CCCCC1 (centres undefined)	12	-5	?	13%	5.2µM*	-4%
CCCCN(C(=O)CSc1cc(C)c2ccc(OC)cc2n1)c1c(N)n(Cc2ccccc2)c(=O)[nH]c1=O	-18	-2	-16%	-4%	12µM*	83%
O=C1C[C@H]2[C@H](CO)[C@@H](OC(=O)c3ccc(-c4ccccc4)cc3)C[C@H]2O1	109*	50*	87%	-1%	52%	-1%
CC(=O)N1CCN(C2=NC(=O)/C(=C/c3ccc(OS(=O)(=O)c4ccccc4)cc3)S2)CC1	-5	-4	?	17%	?	10%
NC(=O)COC(=O)c1sc2ccccc2c1Cl	12	12	24%	-1%	0%	14%
CCN(CC(=O)Nc1ccc(OC)cc1)C(=O)c1ccc2c(=O)n3c(nc2c1)CCC3	.	.	?	0%	?	-9%
Cc1ccc(CN(CC(O)COc2cccc3[nH]cc(C)c23)C(C)(C)C)cc1 (centres undefined)	-4	-5	10µM*	6%	10µM*	?
Cc1oc2c(CN3CCOCC3)c(O)ccc2c(=O)c1-c1ccc(Br)cc1	0	-2	4.1µM*	4%	13µM*	-17%
SMILES	Shiga inhibitor	Cycloheximide cs	Pf growth 48h	SARS PLpro yeast	Pf growth 96h	AMA1 RON2 block
COC(=O)c1sccc1S(=O)(=O)Nc1ccc(S(N)(=O)=O)cc1	32	8	16%	1%	9%	-16%
Nc1o[nH]c(=O)c1C1CCCCC1	.	.	.	.	.	8%
COc1cc(-c2nc(CCNC(=O)c3ccco3)cs2)cc(OC)c1OC	9	1	?	-3%	10µM*	17%
CCOc1ccc2nc(NC(=O)C(CC)Sc3nc(C)cc(=O)[nH]3)sc2c1 (centres undefined)	90*	29*	70%	-18%	.	36%
COc1ccc(C2=Nc3ccc(Br)cc3C(c3ccccc3)N2CC(=O)NN)cc1 (centres undefined)	-9	-1	13µM*	23%	0%	10%
COc1cccc(OC)c1C(=O)N1CCN(Cc2ccccc2C)CC1	-14	3	-26%	-2%	?	-12%
O=C(N/N=C/c1ccc[nH]1)c1ccc([N+](=O)[O-])cc1	17	20*	32%	-21%	?	12%
Fc1ccc(-c2ccnn2-c2ccccc2)cc1	22	14	11%	-1%	34%	5%
COCCNC(=O)c1noc2c1CCc1cc(OC)ccc1-2	66	35*	81%	3%	?	-4%
O=C(Nc1ccc(-c2csc(Nc3ccccc3)n2)cc1)c1cc([N+](=O)[O-])cc(C(F)(F)F)c1	-4	1	0.59µM*	2%	0.47µM*	-9%
CCOC(=O)c1cnc2c(N=Nc3cccc(Cl)c3)c(N)nn2c1N	-6	7	13%	5%	0.66µM*	.
CCN(CC)C(=O)c1ccc(NC(=O)COc2ccccc2F)cc1	76*	22*	101%	6%	255%	-1%
O=C(NCc1cccs1)c1csc2ccccc12	33	25*	63%	-10%	50%	-2%
Cc1ccc(NC(=O)CN2C(=O)S/C(=C\c3cc(C)n(-c4cccc(C(=O)O)c4)c3C)C2=O)cc1	-1	0	3%	1%	-18%	-1%
c1ccc(-c2nc3c(ccc4ccccc43)[nH]2)nc1	94*	42*	200%	-56%	-6%	107%
O=C(/C=C/Nc1cccc(C(F)(F)F)c1)c1ccc(Oc2ncccn2)cc1	87*	47*	6%	-26%	32%	-4%
CCOC(=O)N1CCN(C(=O)CN(c2ccccc2OC)S(=O)(=O)c2ccc(C)cc2)CC1	-24	3	?	2%	12µM*	16%
Cc1ccc2oc(=O)c3cc(C(=O)NCCN4CCN(C)CC4)sc3c2c1	-3	-3	6%	4%	56%	-1%
Nc1ncnc2c1ncn2[C@@H]1O[C@H](CNC(=O)[C@@H](N)Cc2ccccc2)[C@@H](O)[C@H]1O	.	.	.	-7%	.	12%
CNS(=O)(=O)c1cccc(C(=O)OCC(=O)Nc2ccc(Cl)cn2)c1	-4	-2	2%	2%	26%	-1%
CC(=O)Nc1ccccc1NC(=O)C/C(C)=N/NC(=O)c1ccc([N+](=O)[O-])c(Cl)c1	9	12	7%	18%	15%	22%[11.6 µM]

Source: PubChem BioAssay (National Center for Advancing Translational Sciences (NCATS))
